# High-throughput results from PubChem.
# Sampled rows, rich in hits. Any-hit rate of the full collection: about 2.4%.
# CHT PAM: human CHT allosteric activation | Q9GZV3 | CHT-expressing cells, membrane potential dye, choline EC20; active compounds read high; LV-AA mutant CHT in HEK293 cells | B-score at 10 µM | hit rate 0.49% among 310,000 | AID 488977;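 active means initial fluorescence not abnormally high and integrated response B-score, plate-corrected, over 3 SD above library mean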
# Target sequence (Q9GZV3 whole entry, looked up): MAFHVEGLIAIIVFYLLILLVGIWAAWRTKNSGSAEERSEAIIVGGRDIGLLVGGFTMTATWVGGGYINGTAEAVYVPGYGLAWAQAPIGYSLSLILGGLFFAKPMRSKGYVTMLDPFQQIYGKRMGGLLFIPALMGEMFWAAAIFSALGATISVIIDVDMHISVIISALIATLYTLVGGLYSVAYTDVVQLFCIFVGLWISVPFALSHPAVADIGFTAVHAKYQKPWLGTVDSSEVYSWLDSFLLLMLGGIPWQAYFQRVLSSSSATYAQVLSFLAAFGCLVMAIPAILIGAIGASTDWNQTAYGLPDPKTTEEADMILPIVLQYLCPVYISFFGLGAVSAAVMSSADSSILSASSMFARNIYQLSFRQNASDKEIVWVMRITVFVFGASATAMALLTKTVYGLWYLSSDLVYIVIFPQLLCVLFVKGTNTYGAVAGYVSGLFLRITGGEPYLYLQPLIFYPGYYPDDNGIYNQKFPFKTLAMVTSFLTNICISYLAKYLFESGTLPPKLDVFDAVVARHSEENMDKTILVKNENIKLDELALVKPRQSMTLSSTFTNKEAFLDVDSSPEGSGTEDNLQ
# CHT inh: inhibits the human high affinity choline transporter; CHT-expressing cells, membrane potential dye, choline response; active compounds read low; B-score at 10 µM; hit rate 0.86% among 310,000;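 active means B-score over 3 SD under the library average, and starting fluorescence ratio not unusually high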;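 further: choline stimulus applied at its EC90 after an EC20 pre-addition; B-score computed on integrated fluorescence ratio after choline addition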
# ANO1 activ: activates or potentiates the mouse TMEM16A chloride channel | HEK293 TMEM16A/YFP-H148Q/I152L, iodide quench fluorescence; active compounds read low | B-score at 10 µM | hit rate 0.3% among 340,000 | AID 623877;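 active means fluorescence-ratio B-score plate-corrected deviation score at least 3 library SD below zero, with starting fluorescence score within 5 deviations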;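 further: channel opened by trigger with iodide after compound preincubation; score built on the fluorescence ratio of max minus min over baseline; more negative score means more quench and so TMEM16A activation or potentiation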
# TMEM16A inh: mouse TMEM16A channel inhibition, primary screen; hit rate 1.2% among 310,000; Q8BHY3; HEK293 TMEM16A/YFP iodide influx fluorescence, ionomycin; normalized B-score (activity score, 25-100; higher = stronger inhibition) at 10 µM;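 active means ratio plate-corrected score three or more library SD toward inhibition, starting fluorescence score within five deviations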;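 further: score derived from kinetic fluorescence span divided by baseline fluorescence per well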
# TMEM16A reconf: reconfirmed blocker of mouse TMEM16A calcium-activated chloride channel | shares compounds with TMEM16A inh | HEK293 TMEM16A/YFP-H148Q, iodide quench fluorescence; ionomycin added to raise cell calcium | inhibition, % at 10 µM | hit rate 39% among 2,300 | AID 652189;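 active means mean duplicate percent inhibition, scaled so buffer wells are 0 and the reference blocker 100, over three buffer SD above buffer mean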
# TMEM16A Ca cntr: counter-screen for TMEM16A inhibitors: effect on calcium mobilization | calcium response (% of ionomycin), % at 10 µM | AID 652231 | shares compounds with TMEM16A inh | TMEM16A/YFP HEK293, Fluo4 calcium mobilization | hit rate 2% among 2,300;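 active means duplicate-averaged calcium signal over 20% of the ionomycin maximum, relative to buffer baseline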;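 further: each well's signal is peak minus trough fluorescence divided by its pre-addition baseline; 0% = buffer wells and 100% = ionomycin wells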
# YFP-HEK293 quench: parental YFP-HEK293 iodide quench counter-screen activity; ionomycin; shares compounds with TMEM16A inh; YFP ratio F(max-min)/F0 at 10 µM; 2,300 tested, under 10 active;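 active means yellow fluorescent protein signal ratio exceeding the buffer control mean by over 5 SD of those controls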;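 further: ratio is mean of duplicate wells from kinetic YFP trace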
# ClC-1 rat inh: selectivity of TMEM16A inhibitors: inhibition of rat ClC-1 chloride channel; shares compounds with TMEM16A inh; CHO ClC-1-YFP, iodide influx fluorescence quench; iodide control reads 0, buffer control 100; ratio percent, % at 10 µM; 2,300 tested, under 10 active;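 active means duplicate-mean ratio percent above the mean of iodide-only control wells, which defines zero, plus 5 of their SD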;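 further: higher percent means stronger block of ClC-1 iodide influx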
# The depositor's hits bear a star; i = inactive; / = not tested or not shown.
SMILES,CHT PAM,CHT inh,ANO1 activ,TMEM16A inh,TMEM16A reconf,TMEM16A Ca cntr,YFP-HEK293 quench,ClC-1 rat inh
Cc1c(Cl)cccc1NC(=S)NNc1ncc(C(F)(F)F)cc1Cl,i,-5.3*,i,25*,40%*,i,-1.2,-13
COCC(=O)NCCSc1c(C)[nH]c2ccccc12,i,i,i,100*,i,i,-0.92,-7
CC(C)c1ccccc1NC(=O)COc1ccc(C(=O)NCCc2ccccc2)cc1,i,i,i,i,/,/,/,/
CCOc1ccc(NC(=O)CN(C)C(=O)/C=C/c2ccc(S(=O)(=O)N3CCCCCC3)cc2)cc1OCC,i,i,i,i,/,/,/,/
COc1ccc2c(c1)cc(C(=O)N/N=C/c1c(O)c(C(=O)O)cc3ccccc13)n2C,i,i,i,i,i,i,-1.4,-20
Cc1ccc(C)c(Oc2nnnn2-c2ccccc2)c1,i,i,i,i,/,/,/,/
O=[N+]([O-])c1cccnc1S(=O)(=O)c1ccccc1,i,i,i,i,/,/,/,/
COc1cccc(-c2c(C#N)c(N)nc3c2c(C)nn3-c2ccccc2)c1O,i,i,i,100*,45%*,i,-0.9,-10
CCCOC(=O)c1ccc(NS(=O)(=O)c2cccs2)cc1,i,i,i,25*,i,i,-0.95,2
CCN(CC)S(=O)(=O)c1cccc(C(=O)Nc2ccc(C#N)cc2)c1,i,i,i,100*,i,i,-1.1,-20
CCCCN(Cc1ccccc1)S(=O)(=O)c1cc(Br)cc2c1N(C(C)=O)C(C)C2 (configuration not stated),i,i,i,25*,i,i,-0.98,-12
COc1ccccc1-c1c(C)nn2c(N3CCCCCC3)cc(C)nc12,i,i,i,100*,34%*,i,-0.82,-19
Cc1ccccc1-c1nc(-c2ccc(NC(=O)c3cccs3)cc2)no1,i,i,i,i,i,i,-1,-7
O=C1C2C(c3ccccc3)CC=CC2[C@H](c2ccc(C(F)(F)F)cc2)N1Cc1ccccc1 (some centres not stated),i,i,i,25*,i,i,-1.1,-10
Cc1cc(C(C)(C)C)oc1C(=O)N(CC(=O)NC1CCCC1)c1c(C)cccc1C,i,i,i,100*,26%*,i,-1.1,-20
Cc1ccc(C)c(Cn2nnc(C(=O)Nc3ccc4c(c3)OCCO4)c2N)c1,i,i,i,i,/,/,/,/
CCOC(OCC)P(=O)(c1ccccc1)c1ccccc1,i,i,i,i,i,i,-1.2,-2
COc1ccc(C2C(C(=O)N3CCCC3)c3cc(OC)c(OC)cc3C(=O)N2C)cc1OC (configuration not stated),i,i,i,i,/,/,/,/
CCCOc1ccc(-c2nnn(CC(=O)c3ccc4c(c3)OCCO4)n2)cc1,i,i,i,100*,17%*,i,-0.96,-22
COC(=O)CCc1cccc(CCC(=O)OC)c1,i,i,i,25*,i,i,-0.97,-8
O=C(CNC(=O)c1cccs1)NCCc1ccco1,/,/,i,/,/,/,/,/
COc1cc2c(cc1NCc1ccccn1)oc1ccccc12,i,i,i,100*,i,i,-1,-13
CCOc1ccc(-n2c(=S)sc3c(=O)[nH]c(SCC(=O)C(C)(C)C)nc32)cc1,i,i,i,100*,34%*,i,-0.98,-17
O=S(=O)(c1ccccc1)N1CCN(c2ccnc3cc(Cl)ccc23)CC1,i,i,i,100*,i,i,-0.88,-5
Cc1ccc(-n2nnnc2SCc2nnc(-c3ccccc3Br)o2)c(C)c1,i,i,i,100*,i,i,-1.1,-14
SMILES,CHT PAM,CHT inh,ANO1 activ,TMEM16A inh,TMEM16A reconf,TMEM16A Ca cntr,YFP-HEK293 quench,ClC-1 rat inh
Cc1cc(C)nc(N2CCN(c3ncnc4c3cnn4Cc3ccc(Cl)cc3Cl)CC2)n1,i,i,/,100*,28%*,i,-1,-20
CCc1ccc(NC(=O)COC(=O)C2(c3ccc(Cl)cc3)CCCC2)cc1,i,i,i,i,/,/,/,/
CC(C)Cn1c(N)c(C(=O)COC(=O)c2ccccc2F)c(=O)n(C)c1=O,i,i,i,i,/,/,/,/
CCC(=O)Nc1nc(-c2cc([N+](=O)[O-])cs2)cs1,i,i,i,i,/,/,/,/
S=C(NCc1ccco1)N1CCN(c2nc(-c3ccccc3)cs2)CC1,i,i,i,i,/,/,/,/
COc1ccc(C)cc1NC(=O)CSc1nnc(COc2ccc(C)cc2)n1Cc1ccco1,i,i,i,25*,i,i,-1.1,-14
C/C(=N\OCC(=O)Nc1ccc(F)c(F)c1F)c1cc2ccccc2o1,i,i,i,i,/,/,/,/
Cc1ccc(CSc2nnc(-c3ccc(NS(=O)(=O)c4ccccc4)cc3)o2)cc1,i,i,i,i,/,/,/,/
Cc1ccnc(NC(=O)COc2ccc3oc4c(c3c2)CCCC4)c1,i,i,i,100*,i,i,-1.1,-2
Cc1cc(=O)oc2cc(OC(C)C(=O)Nc3ccc(N4CCCCC4)cc3)ccc12 (configuration not stated),i,i,i,i,/,/,/,/
CC1CN(C(=O)CSc2nnc(-c3ccccc3)o2)CC(C)O1 (configuration not stated),i,i,i,i,/,/,/,/
O=C(NNS(=O)(=O)c1ccccc1[N+](=O)[O-])c1ccccc1Cl,i,i,i,i,/,/,/,/
O=C(CCC(=O)N1CCN(S(=O)(=O)c2ccc(Cl)cc2)CC1)Nc1ccc2ccccc2c1,i,i,i,i,/,/,/,/
COc1ccc(NC(=O)Cn2c(=O)oc3ccccc32)cc1,i,i,i,i,/,/,/,/
N#Cc1c(C(F)(F)F)cc(=O)n2c1[nH]c1ccccc12,i,i,i,100*,35%*,22%*,-1,-20
Cc1n[nH]c(C)c1S(=O)(=O)N1CCCC(C(=O)O)C1 (configuration not stated),/,/,i,/,/,/,/,/
CCOc1ccc(N(CC)S(=O)(=O)c2ccc3c(c2)n(C)c(=O)c(=O)n3C)cc1,i,i,i,100*,i,i,-1.2,-6
O=C(O)c1ccc(N=Nc2c(O)[nH]c3ccc(Br)cc23)cc1,i,i,i,i,17%*,i,-0.77,-8
CCOc1ccc(-n2ccnc2SCC(=O)NCc2ccc3c(c2)OCO3)cc1,i,i,i,100*,20%*,i,-1.2,-8
